{
  "source": "PubChem BioAssay (NCATS)",
  "note": "Records with an inconclusive call do not appear. Entries that show only a call come without a potency. Active and inactive are the calls of the source. Calls follow the shape of the dose curve; as a rule, active = well fitted inhibition curve with a large enough effect; inconclusive = small, poorly fitted or top-dose-only effect; inactive = flat fitted curve, though single readings scatter. Potency is read from the fitted curve at half-maximal effect.",
  "data": [
    {"assay": "BET inhibitor-based combinations targeting novel dependencies in MECOM-rearranged (r) AML: AML-194 cell line (AID 2202237; also: nearly all actives have a fitted effect of over 40% in size)", "details": "AML-194 (MECOM-r AML) viability, CellTiter-Glo, 48 h; series mostly up to 46 µM", "description": "Ecotropic viral insertion site 1 (EVI1) is located on chromosome 3q26.2 as part of the MECOM (MDS and EVI1 complex) locus. Under normal hematopoiesis, EVI1 is a regulator of hematopoietic stem cell maintenance and self-renewal and EVI1 levels decrease as the cells differentiate. In approximately 5-10% of de novo acute myeloid leukemia (AML) EVI1 is aberrantly expressed, including Chromosomal inv(3)(q21;q26.2) or t(3;3)(q21;q26.2) alterations (MECOM-r) that account for about 50% of AML with EVI1 overexpression 31. AMLs with high levels of EVI1 have a poor prognosis and an overall survival time averaging between 10-14 months. EVI1 overexpression confers resistance in leukemia cells, highlighting the need to develop new targeted therapies for EVI1 overexpressing AMLs.\nHere, we performed an unbiased chemical drug screening by evaluating the single agent activity of a collection of 2,480 oncology-focused, approved and investigational drugs (NCATS Mechanism Interrogation Plates, MIPE v5.0) against a panel of seven AML cell lines. These included four MECOM-r cell-lines (AML-191, AML-194, UCSD-AML1 and HNT-34) and three non-MECOM-r AMLs (MV4-11, OCI-AML3 and SET-2). Exploiting the mechanistic redundancy built in the library, we identified target-level sensitivities in MECOM-r AML cells and relative activity as compared to other AML subtypes.\nA collection of 2480 mechanistically annotated dugs (MIPE v5.0) was used to screen four 3q26.2 rearranged AML cell lines and three non-3q26.2 rearranged AML cell lines. This library purposely exploits redundancy by including multiple inhibitors of key onco-targets, while simultaneously encompassing mechanistic diversity, targeting more than 800 distinct mechanisms of action. Briefly, cells were seeded in 5 uL of growth media using a Multidrop Combi dispenser into 1536 well white polystyrene tissue culture treated plates (Corning) at a density of 500cells/well. For each cell-line, for each of the 2480 drugs in MIPE v5.0 library, an 11-point dose curve was generated via a 1536 pin-tool. Plates were incubated for 48 hr at standard incubator conditions, covered by a stainless steel gasketed lid to prevent evaporation. Cell viability was determined by luminescence based, Cell Titer Glo assay (Promega). In detail, 3 uL of Cell Titer Glo were added to each well and plates were incubated at room temperature for 15 min with a stainless-steel lid in place. Luminescence readings were taken using a Viewlux (PerkinElmer) with a 2 s exposure time per plate. Compound dose-response curves were normalized to DMSO and empty well controls on each plate. Quantitative drug activity data from dose-response curves was determined utilizing area Under the Curve (AUC) and Z-transformed AUC (Z-AUC, a mean-centering transformation applied to each individual cell-line screened).", "values": [
      {"smiles": "CS(=O)(=O)c1ccc(C2=C(c3ccccc3)C(=O)OC2)cc1", "Potency": "inactive"},
      {"smiles": "CN(C)C(=O)[C@H](O)[C@H](Cc1ccccc1)NC(=O)c1cc2cc(Cl)ccc2[nH]1", "Potency": "inactive"},
      {"smiles": "O=C(O)c1ccc(O)c2ncc(N3CCOCC3)cc12", "Potency": "inactive"},
      {"smiles": "COc1ccc(F)c(F)c1C(=O)c1cnc(NC2CCN(S(C)(=O)=O)CC2)nc1N", "Potency": "2.09 µM (active)"},
      {"smiles": "NC12CC3CC(CC(C3)C1)C2", "Potency": "inactive"},
      {"smiles": "CC(C)=CC[C@@H](O)C1=CC(=O)c2c(O)ccc(O)c2C1=O", "Potency": "10.5 µM (active)"},
      {"smiles": "CN1CCN(c2cc(C(=O)Nc3ccc4c(c3)-c3c(c(C(N)=O)nn3-c3ccc(F)cc3)CC4)c(Cl)cn2)CC1", "Potency": "8.33 µM (active)"},
      {"smiles": "CC(C)OC(=O)C1=CN(C(=O)c2ccc(F)c(F)c2)CC(C)(C)c2c1[nH]c1ccccc21", "Potency": "inactive"},
      {"smiles": "COc1cc([C@@H]2c3cc4c(cc3[C@H](O)[C@H]3COC(=O)[C@@H]23)OCO4)cc(OC)c1OC", "Potency": "0.525 µM (active)"},
      {"smiles": "O=C(Nc1ccc2c(c1)CCN(Cc1ncn[nH]1)C2)c1ccccc1-c1ccc(C(F)(F)F)cc1", "Potency": "inactive"},
      {"smiles": "C[C@@]1(c2cc(-c3cncnc3)c(F)cc2F)CCSC(N)=N1", "Potency": "inactive"},
      {"smiles": "CCN(CCCOc1ccc2c(Nc3cc(CC(=O)Nc4cccc(F)c4)[nH]n3)ncnc2c1)CCOP(=O)(O)O", "Potency": "0.662 µM (active)"},
      {"smiles": "OCCN1C[C@H](O)[C@@H](O)[C@H](O)[C@H]1CO", "Potency": "inactive"},
      {"smiles": "COc1ccccc1N1CCN(CC(O)COc2cccc3ccccc23)CC1", "note": "(stereo not given)", "Potency": "inactive"},
      {"smiles": "CC(C)[C@@H](CS(=O)(=O)C(C)C)N1C(=O)[C@@](C)(CC(=O)O)C[C@H](c2cccc(Cl)c2)[C@H]1c1ccc(Cl)cc1", "Potency": "2.35 µM (active)"},
      {"smiles": "C[C@H](NC(=O)Cc1cc(F)cc(F)c1)C(=O)N[C@@H]1C(=O)N(C)c2ccccc2-c2ccccc21", "Potency": "inactive"},
      {"smiles": "CCC(C)(C)C(=O)O[C@H]1C[C@@H](C)C=C2C=C[C@H](C)[C@H](CC[C@@H]3C[C@@H](O)CC(=O)O3)[C@H]21", "Potency": "inactive"},
      {"smiles": "CCCCOc1nc(N)c2c(n1)N(Cc1cccc(CN3CCCC3)c1)CC(=O)N2", "Potency": "inactive"},
      {"smiles": "O=C(CCc1ccc(O)cc1)c1c(O)cc(O)cc1O", "Potency": "inactive"},
      {"smiles": "Cc1ccccc1C(=O)c1ccc(Nc2ccc(Br)cc2N)cc1Cl", "Potency": "inactive"},
      {"smiles": "NC(=O)c1ccc2[nH]ccc2c1", "Potency": "inactive"},
      {"smiles": "Nc1nc(Nc2ccc(S(N)(=O)=O)cc2)nn1C(=O)c1c(F)cccc1F", "Potency": "3.72 µM (active)"},
      {"smiles": "Clc1ccc(C(c2ccc(Cl)cc2)n2cc[n+](CC(OCc3ccc(Cl)cc3Cl)c3ccc(Cl)cc3Cl)c2)cc1", "note": "(stereo not given)", "Potency": "26.3 µM (active)"},
      {"smiles": "Cc1ncc(NC(=O)c2ccc(CN3CCN(C)CC3)c(C(F)(F)F)c2)cc1Nc1nccc(-c2cccnc2)n1", "Potency": "23.5 µM (active)"},
      {"smiles": "Clc1ccc2ncc(-c3cccc(NC4CNC4)n3)n2c1", "Potency": "inactive"},
      {"smiles": "CCCn1c(=O)c2[nH]c(C34CC5CC3C[C@@H](C5)C4)nc2n(CCC)c1=O", "Potency": "inactive"},
      {"smiles": "O=c1ccn([C@@H]2O[C@H](CO)[C@H](O)[C@@H]2F)c(=O)[nH]1", "Potency": "inactive"},
      {"smiles": "CC(C[N+](C)(C)C)OC(N)=O", "note": "(stereo not given)", "Potency": "inactive"},
      {"smiles": "Cc1nc(C(=O)NCC(=O)O)c(O)c2ccc(Oc3ccccc3)cc12", "Potency": "inactive"},
      {"smiles": "CC12CC3CC(C)(C1)CC(N)(C3)C2", "Potency": "inactive"},
      {"smiles": "CC(C)N(CCCNC(=O)Nc1ccc(C(C)(C)C)cc1)C[C@H]1O[C@@H](n2cc(Br)c3c(N)ncnc32)[C@H](O)[C@@H]1O", "Potency": "23.5 µM (active)"},
      {"smiles": "Cc1cc(SCc2sc(-c3ccc(C(F)(F)F)cc3)nc2C)ccc1OCC(=O)O", "Potency": "inactive"},
      {"smiles": "COc1ccc(-n2c(C)c([N+](=O)[O-])c3ccc(O)cc32)cc1", "Potency": "inactive"},
      {"smiles": "CNC(=O)c1nn(C)c2c1C(C)(C)Cc1cnc(Nc3ccc(N4CCN(C)CC4)cc3)nc1-2", "Potency": "1.32 µM (active)"},
      {"smiles": "O=C(/C=C\\n1cnc(-c2cc(C(F)(F)F)cc(C(F)(F)F)c2)n1)NNc1cnccn1", "Potency": "0.372 µM (active)"},
      {"smiles": "Cc1ccc(NC(=O)C2(c3ccc4c(c3)OC(F)(F)O4)CC2)nc1-c1cccc(C(=O)O)c1", "Potency": "inactive"},
      {"smiles": "CC(C)CNc1ccnc(NCc2csc(-c3ccccc3)n2)n1", "Potency": "16.6 µM (active)"},
      {"smiles": "Cc1cccc(Nc2nc(-c3ccncc3)cs2)c1", "Potency": "inactive"},
      {"smiles": "CCCOc1ccc2nc(NC(=O)OC)[nH]c2c1", "Potency": "0.235 µM (active)"},
      {"smiles": "COc1cc(F)c(C(C)C)cc1-c1ccc(C(F)(F)F)cc1CN1C(=O)O[C@H](c2cc(C(F)(F)F)cc(C(F)(F)F)c2)[C@@H]1C", "Potency": "inactive"}
    ]}
  ]
}
